Experimental data as given in the supplement of paper PMC6555819.

How the values were obtained:
Assay in all cases: PBM binding z-score (relative to random genomic background probes); higher = stronger binding; sequences stand for … in GC…GCGATTGACAGCGTAGAATGAAGG
[1] = system: FXR:RXRa (NR concentration 270 nM, RXRa partner concentration 90 nM)
Procedure, shortened: (§1)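 For binding z-scores, the reference was random background probes on custom Agilent 4×180K protein-binding microarrays. These arrays were incubated 1 h with ligand-free nuclear receptor dimers in PBS pH 7.4, 2% milk, 0.02% Triton X-100, 1 mM DTT, 0.2 mg/mL BSA and 0.4 mg/ml salmon testes DNA. Fluorescence was scanned after antibody detection of each partner (one per run) and regression-normalized.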

[2] = system: LXRa:RXRa (NR concentration 270 nM, RXRa partner concentration 90 nM)
Procedure, shortened: as §1

[3] = system: LXRa homodimer (NR concentration 270 nM)
Procedure, shortened: as §1

[4] = system: LXRb:RXRa (NR concentration 270 nM, RXRa partner concentration 90 nM)
Procedure, shortened: as §1

[5] = system: LXRb homodimer (NR concentration 270 nM)
Procedure, shortened: as §1

[6] = system: PPARa:RXRa (NR concentration 270 nM, RXRa partner concentration 90 nM)
Procedure, shortened: as §1

[7] = system: PPARg:RXRa (NR concentration 180 nM, RXRa partner concentration 90 nM)
Procedure, shortened: as §1

[8] = system: PPARg:RXRa 270nM:90nM, anti-RXR (NR concentration 270 nM, RXRa partner concentration 90 nM)
Procedure, shortened: as §1

[9] = system: PPARg:RXRa 30nM:10nM, anti-RXR (NR concentration 30 nM, RXRa partner concentration 10 nM)
Procedure, shortened: as §1

[10] = system: PPARg:RXRa 90nM:30nM, anti-RXR (NR concentration 90 nM, RXRa partner concentration 30 nM)
Procedure, shortened: as §1

| Sequence | PBM binding z-score [1] | PBM binding z-score [2] | PBM binding z-score [3] | PBM binding z-score [4] | PBM binding z-score [5] | PBM binding z-score [6] | PBM binding z-score [7] | PBM binding z-score [8] | PBM binding z-score [9] | PBM binding z-score [10] |
| --- | --- | --- | --- | --- | --- | --- | --- | --- | --- | --- |
| TTATATAGGTAATACAGGTGAAAGTCGGCATCTA | 0.622 | 1.12 | 0.509 | 0.772 | 0.539 | 2.7 | 3.5 | 3.07 | 2.07 | 2.5 |
| TCATATAGGTAAAGGAGAAAGTCGAACGATATGA | 0.86 | 0.393 | -0.261 | 0.259 | -0.317 | 1.11 | 1.53 | 2.56 | 3.86 | 3.22 |
| CCTACTGGGCCAATCAGAGGTCATTGATCATATG | 2.78 | 4.24 | 7.72 | 3.78 | 0.545 | 3.87 | 2.45 | 3.15 | 1.12 | 2.29 |
| CCTGCTAGGTCATGGTCACCTAATCTACAGTATG | 3.67 | 2.86 | 0.345 | 2.19 | -0.376 | 3.56 | 3.28 | 3.54 | 1.07 | 2.72 |
| CCTACTGGGCCACGAAAGGTCGTTGATTCAGTGA | 0.933 | 1.81 | 0.373 | 1.5 | -0.704 | 2.67 | 2.53 | 2.93 | 0.0833 | 1.96 |
| CAAACTAGGTCAAAGGTAAAAGTCGAGCCAACCA | 5.4 | 4.12 | 0.676 | 3.51 | 0.646 | 6.67 | 13 | 10.3 | 12.5 | 12.1 |
| TGAATGAGGTTATAAGACCAGGGAACGTTGCAAA | 1.42 | 1.55 | -0.275 | 0.883 | -0.347 | 2.44 | 1.25 | 1.65 | 0.679 | 1.33 |
| CCTGCTAGGTCAATGGTCAGCTTAAGCAGCTCGC | 3.08 | 2.28 | -0.0012 | 1.51 | -0.1 | 3.13 | 4.41 | 5.21 | 2.37 | 4.79 |
| TCTTGTAGATCAATAGAGGTTAAGAGAGTGCGCT | 1.02 | 3.23 | 0.39 | 1.56 | -0.263 | 1.97 | 0.0918 | 1.53 | 2.37 | 2.22 |
| ATCTCTAGGCAAAGATAGTTCAGTGAATGCAAAT | -0.415 | 0.271 | 0.124 | -0.207 | 0.263 | -0.233 | 0.154 | -0.151 | -0.0446 | -0.153 |
| GCTTGTAGATCAAGGTTAAGAACGACTAAGCTAA | 0.0945 | 0.622 | -0.347 | 0.349 | -0.704 | 1.59 | 1.12 | 2.18 | 0.429 | 1.44 |
| TCATATAGGTAAACAGGAGAAAGTCCGTAAGTTA | 0.871 | 0.628 | -0.02 | 0.291 | -0.116 | 0.987 | 1.23 | 2.26 | 3.93 | 3.07 |
| ACTCGGCGGACAAAGGTCAGAGCTACGCCAGTGA | 3.34 | 3.79 | 1.32 | 2.86 | -0.304 | 4.34 | 4.89 | 5.97 | 3.53 | 5.74 |
| GCTGCTAGGTCAGGTTCGTCAGCTAACGGGTACG | 1.58 | 0.945 | -0.287 | 0.33 | -0.46 | 1.6 | 0.685 | 1.21 | -0.222 | 0.283 |
| TCTAGTTGTTCAAAGGTCACACACTCGAAATGCG | 5.39 | 5.85 | 4.39 | 5.41 | 1.92 | 5.76 | 7.52 | 7.68 | 6.77 | 8.74 |
| GTACCAAGTTGAATAGGTCGTTGATGAGTAGGCG | 0.0295 | 0.289 | -0.317 | 0.163 | -0.262 | 0.893 | 0.208 | 0.125 | -0.197 | -0.278 |
| GTACCAAGGTGAATAGATCGTTGATGAGTAGGCG | 0.377 | 0.133 | -0.179 | -0.113 | -0.522 | 0.852 | 0.853 | 0.705 | 0.296 | 0.417 |
| ATCTCTAGCTAAAGTTCAGTGAAAGATCGATAGA | 0.485 | 1.83 | 1.89 | 1.01 | 0.585 | 1.74 | 1.63 | 3.25 | 1.53 | 2.85 |
| ACCGAAAGGTCGACGAGGTGAGTATACACCGTTT | 4.37 | 3.09 | 0.178 | 2.83 | -0.0188 | 4.42 | 2.71 | 3.21 | 0.781 | 2.02 |
| ATATATAGGTTACATCCGGGTCATTCAGGCTATG | 3.03 | 5.06 | 2.32 | 3.45 | 1.23 | 4.67 | 6.17 | 5.45 | 2.59 | 4.8 |
| ATAGACAGGTGATGAAGGTAACTCAGGCTATCAT | -0.202 | -0.185 | -0.277 | -0.324 | 0.162 | -0.103 | 0.6 | 0.152 | 0.156 | -0.14 |
| AGCATGAGGTTATTAAGATCAGGGAATTGCGGTC | 1.6 | 1.5 | 0.191 | 1.14 | -0.175 | 2.03 | 0.647 | 1.13 | 0.242 | 0.454 |
| GCGACTCGGGCATCAGCAGGTTACCATAACTTAA | -0.428 | -0.386 | -0.511 | -0.334 | -1.48 | 0.263 | 0.266 | -0.256 | -0.629 | -0.12 |
